Experimental data: PubChem BioAssay AID1159580 (chemical genetic matrix, 2015)
Several values for one entry are separate records, joined by “and”; a condition that tells them apart may be missing. Equal values may be shown once. Out of some 5,500 compounds screened, about 2,000 (36%) were called active. About 18% were inconclusive and are not listed. Rule as the data show it: active = normalized growth mostly below about 0.91 (no sharp cut-off); inconclusive = no clear call, values can overlap the other calls; inactive = mostly above about 0.92. Some of the results follow.

Assay: chemical genetic growth profiling, strain panel (AID 1159580);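 also: tested at 20 µM; growth read once vehicle control cultures reached saturation at 30 °C; 1 = growth at the plate median or of vehicle wells; lower values mean less growth of the strain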
Conditions: S. cerevisiae deletion strains, growth OD

Measured: normalized growth

CC(=O)O[C@H]1C(=O)[C@@]2(C)C([C@H](OC(=O)c3ccccc3)[C@]3(O)C[C@H](OC(=O)[C@H](O)[C@@H](NC(=O)c4ccccc4)c4ccccc4)C(C)=C1C3(C)C)[C@]1(OC(C)=O)CO[C@@H]1C[C@@H]2O (stereo partly specified)
active: locus YDL192W, strain arf1, active compounds read low 1.14 [resistant] | locus YDR502C, strain sam2, active compounds read low 1.16 [resistant] | locus YER155C, strain BEM2 (second series), active compounds read low 0.824 | locus YHR200W, strain rpn10, active compounds read low 1.17 [resistant] | locus YIR030C, strain dcg1, active compounds read low 1.09 [resistant] | locus YJL168C, strain set2, active compounds read low 1.07 [resistant]
inactive: locus YAL013W, strain DEP1, active compounds read low 1.08 | locus YAL021C, strain ccr4, active compounds read low 0.995 | locus YAL026C, strain drs2, active compounds read low 0.979 | locus YAL030W, strain snc1, active compounds read low 1 | locus YBL061C, strain skt5, active compounds read low 1.01 | locus YBR009C, strain hhf1, active compounds read low 0.989 | locus YBR021W, strain FUR4, active compounds read low 1.05 | locus YBR023C, strain chs3, active compounds read low 1.01 | locus YBR171W, strain sec66, active compounds read low 0.991 | locus YBR229C, strain ROT2, active compounds read low 1.02 | locus YBR231C, strain swc5, active compounds read low 1.02 | locus YBR279W, strain paf1, active compounds read low 0.994 | locus YCL011C, strain gbp2, active compounds read low 1.02 | locus YCL016C, strain dcc1, active compounds read low 1.04 | locus YCL029C, strain bik1, active compounds read low 1.05 | locus YCL061C, strain MRC1, active compounds read low 1.01 | locus YCL069W, strain vba3, active compounds read low 1.01 | locus YCR088W, strain abp1, active compounds read low 1 | locus YDL005C, strain med2, active compounds read low 1 | locus YDL035C, strain GPR1, active compounds read low 1.06 | locus YDL040C, strain nat1, active compounds read low 1 | locus YDL074C, strain BRE1, active compounds read low 1.05 | locus YDL101C, strain DUN1, active compounds read low 1.03 | locus YDL134C, strain PPH21, active compounds read low 1.03 | locus YDL185W, strain tfp1, active compounds read low 0.936 | locus YDR001C, strain nth1, active compounds read low 1.02 | locus YDR069C, strain doa4, active compounds read low 0.975 | locus YDR101C, strain arx1, active compounds read low 1.07 | locus YDR137W, strain rgp1, active compounds read low 1.02 | locus YDR150W, strain NUM1, active compounds read low 1.03 | locus YDR159W, strain sac3, active compounds read low 0.975 | locus YDR162C, strain NBP2, active compounds read low 1.04 | locus YDR195W, strain ref2 0.994 | locus YDR297W, strain sur2, active compounds read low 0.996 | locus YDR318W, strain mcm21, active compounds read low 1.07 | locus YDR334W, strain swr1, active compounds read low 1 | locus YDR335W, strain msn5, active compounds read low 1 | locus YDR388W, active compounds read low 1.06 | locus YDR392W, strain spt3, active compounds read low 0.79 | locus YEL003W, strain gim4, active compounds read low 0.979 | locus YEL037C, strain rad23, active compounds read low 1.02 | locus YEL061C, strain CIN8 (second series), active compounds read low 0.989 | locus YEL061C, strain CIN8, active compounds read low 1.05 | locus YER015W, strain faa2, active compounds read low 0.997 | locus YER016W, strain bim1, active compounds read low 1.01 | locus YER110C, active compounds read low 1.1 | locus YER111C, strain swi4, active compounds read low 1.02 | locus YER155C, strain BEM2, active compounds read low 1.03 | locus YER167W, strain BCK2, active compounds read low 1.04 | locus YFR010W, strain ubp6, active compounds read low 0.988 | locus YGL078C, strain dbp3, active compounds read low 1.02 | locus YGL086W, strain mad1, active compounds read low 0.944 | locus YGL167C, strain pmr1, active compounds read low 0.994 | locus YGL173C, strain kem1, active compounds read low 1 | locus YGL227W, strain vid30, active compounds read low 1.02 | locus YGL240W, strain doc1, active compounds read low 0.968 | locus YGL248W, strain PDE1, active compounds read low 1.03 | locus YGL253W, strain hxk2, active compounds read low 0.95 | locus YGR078C, strain PAC10, active compounds read low 1.04 | locus YGR135W, strain pre9, active compounds read low 1.05 | locus YGR229C, strain SMI1, active compounds read low 1.13 | locus YGR252W, strain gcn5, active compounds read low 1.13 | locus YHR013C, strain ard1, active compounds read low 0.991 | locus YHR027C, strain rpn1, active compounds read low 0.988 | locus YHR030C, strain SLT2, active compounds read low 1.03 and 0.96 | locus YHR079C, strain IRE1 (second series), active compounds read low 1.03 | locus YHR079C, strain IRE1, active compounds read low 1 | locus YHR094C, strain hxt1, active compounds read low 1.05 | locus YHR129C, strain ARP1, active compounds read low 1.03 | locus YHR142W, strain chs7, active compounds read low 1 | locus YIL066C, strain RNR3, active compounds read low 1.03 | locus YIL073C, strain SPO22, active compounds read low 1.04 | locus YIL125W, strain kgd1, active compounds read low 1.06 | locus YJL092W, strain hpr5, active compounds read low 1.01 | locus YJL095W, strain BCK1 (second series), active compounds read low 1 | locus YJL095W, strain BCK1, active compounds read low 1.03 and 0.973 | locus YJL115W, strain asf1, active compounds read low 1.01 | locus YJL129C, strain trk1, active compounds read low 0.992 | locus YJL134W, strain LCB3, active compounds read low 1.03 | locus YJL154C, strain vps35, active compounds read low 1 | locus YJL164C, strain tpk1, active compounds read low 0.969 | locus YJL166W, strain qcr8, active compounds read low 1.01 | locus YJL187C, strain SWE1 (second series), active compounds read low 1.03 | locus YJL187C, strain SWE1, active compounds read low 0.986 | locus YJR043C, strain POL32, active compounds read low 1.06
